Reference: PubChem BioAssay AID1578 (Sanford-Burnham Center for Chemical Genomics, 2009)
The campaign covered roughly 290,000 compounds. About 3,000 (1%) were called active. Cut-off read from the data, not from the text of the source: active = inhibition mostly above about 36% (no sharp cut-off); inactive = mostly below about 34%. The full list was thinned out, with actives kept by preference.

Experiment: NOD1 signaling inhibitors, primary screen, cell-based, luminescence, uHTS (AID 1578);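 note: HEK-293T reporter cells stimulated with the NOD1 agonist gamma-tri-DAP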
Settings: NOD1-driven NF-kB luciferase reporter cells, at 4 µM, active compounds read high

Compound | inhibition
Cc1nccn1CC(O)COc1ccc([N+](=O)[O-])cc1 (centres undefined) | -5.8% (inactive)
Cn1ncc2c(Nc3ccc(Cl)c(Cl)c3)ncnc21 | -5.2% (inactive)
O=C(Nc1ccc2oc(-c3ccncc3)nc2c1)c1ccc([N+](=O)[O-])o1 | 22.8% (inactive)
Cc1cc(NC(=O)/C=C/C(=O)N(c2ccccc2C)C(C(=O)NC2CCCC2)c2ccc(F)cc2)no1 (centres undefined) | 30.5% (inactive)
Cc1nc(-c2ccc(C(=O)Nc3cccc(F)c3)cc2)cs1 | 26.3% (inactive)
COc1ccc(OC)c(/C=C/C(=O)N2C(=O)c3cccc(N)c3C2=O)c1 | 88.6% (active)
N/C(=N\OCc1ccc([N+](=O)[O-])cc1)c1ccncc1 | -27.7% (inactive)
N#CC1(c2ccccc2)CCCN1C(=O)c1ccc(Br)cc1 (centres undefined) | -11.6% (inactive)
CC(c1ccco1)N(C(=O)C12CC3CC(CC(C)(C3)C1)C2)c1ccccn1 (centres undefined) | 31.7% (active)
CCC(=O)Nc1sc2c(c1C(N)=O)CCC2 | 0.4% (inactive)
CC(C)(C)c1cc(C(=S)N2CCN(CCO)CC2)cc(C(C)(C)C)c1O | 11.9% (inactive)
O=C(Nc1ccccc1Br)c1ccccc1-c1ccccc1 | -10.7% (inactive)
Cc1nn(C)cc1/C=N\NC(=O)Cc1ccc([N+](=O)[O-])cc1 | -27.7% (inactive)
CCCc1nc2ccccc2c(C(=O)OCC(=O)Nc2cccc(S(=O)(=O)N3CCOCC3)c2)c1CC | 25.8% (inactive)
CC(C)/C=C/CN1CCN(CCCc2ccccc2)C(CCO)C1 (centres undefined) | 45.1% (inactive)
Cc1c(C(=O)NCCN2C(=O)S/C(=C\c3cccnc3)C2=O)cccc1[N+](=O)[O-] | 1.5% (inactive)
CCOc1ccc(-c2nc(CSCC(=O)N3CCN(C(=O)c4ccco4)CC3)c(C)o2)cc1 | -28.8% (inactive)
COc1ccc(Cn2c(=O)[nH]c3cc(C(=O)N4CCN(c5ccccn5)CC4)ccc3c2=O)cc1 | -10.7% (inactive)
COc1ccccc1OCCCOc1ccc(/C=C2\SC(=O)NC2=O)cc1OC | 54.4% (inactive)
Cc1ccc(NCc2cccnc2)c(Br)c1 | -14.3% (inactive)

Compound | inhibition
C(=N\Nc1nc2ccccc2[nH]1)/c1ccc2c(c1)OCCO2 | -1.4% (inactive)
O=C(CCN1C(=O)[C@@H]2Cc3ccccc3CN2C1=O)NCc1ccc(Cl)cc1 | -7.8% (inactive)
CCOC(=O)C1=C(CC)Nc2ccccc2N=C1NC(=O)c1oc2ccccc2c1C | 56.6% (active)
CCOc1cc(/C=N\Nc2ncc(F)c(N3CCOCC3)n2)ccc1Oc1nc(Cl)ncc1F | 19.9% (inactive)
N#CCC(=O)NNC(=S)Nc1ccccc1C(F)(F)F | 42.8% (active)
CCOC(=O)c1[nH]ncc1CN1CCCC(C(=O)c2cc(Cl)ccc2OC)C1 (centres undefined) | 16.4% (inactive)
COc1ccccc1/C=C/C(=O)c1ccccc1 | -6.9% (inactive)
CC(CN1CCOCC1)OC(=O)c1ccccc1 (centres undefined) | -4.8% (inactive)
O=C(O)c1ccc2c(=O)n3c(nc2c1)/C(=C/c1ccccc1Br)CC3 | -85.4% (inactive)
CN(C)c1nc2n(c(=O)n1)CCS2 | -11.7% (inactive)
O=c1cc(C(F)F)oc2c1ccc1ccccc12 | 27.3% (inactive)
Cc1ccc(C)c(OCC(=O)Nc2nc3ccc([N+](=O)[O-])cc3s2)c1 | -16.9% (inactive)
CCOc1ccc2nc(SCC(=O)c3ccc(O)cc3O)sc2c1 | 51.8% (active)
COc1ccc2c(C)nc(Nc3nc(C)c(C)c(=O)[nH]3)nc2c1 | 80.7% (active)
CCOC(=O)c1cnn(-c2ccc(C(F)(F)F)cn2)c1N | -92.9% (inactive)
N#Cc1nc(Cc2ccccc2)oc1NCc1ccccc1 | -5.9% (inactive)
CCOC(=O)/C(C#N)=N/Nc1c(S(=O)(=O)Cc2ccco2)csc1C(=O)OC | -12.9% (inactive)
CC(C)(C)OC(=O)Nc1ncnc2c1ncn2C1OC(CO)C2OC(C)(C)OC21 (centres undefined) | 1.4% (inactive)
COc1ccc(-n2cc(CNC3CCN(C)CC3)c(-c3cccc(F)c3)n2)cc1 | 14.5% (inactive)
COC(=O)c1cccc(NC(=O)/C(=C\c2ccccc2)NC(=O)c2ccccc2Cl)c1 | -35.1% (inactive)

Compound | inhibition
CC(=O)C1=C(C)NC(=O)NC1c1cccc([N+](=O)[O-])c1O (centres undefined) | -9.2% (inactive)
CN(C[C@H](CC1CCCCC1)N(C[C@H](Cc1ccccc1)N(CCc1ccccc1)N=O)N=O)N=O | -18.5% (inactive)
Cc1ccc(NC(=O)c2cc3c(s2)CCCC3)cc1 | -69.9% (inactive)
CCN1CCN(C(=S)c2ccc(O)cc2)CC1 | -31% (inactive)
N#C/C(=C\C=C\c1ccccc1)C(=O)NCc1ccco1 | 19.2% (inactive)
CCCC(O)(CCC)C(=O)NN(C(=O)CCl)c1cccc(C)c1 | 75% (active)
C=CCn1c(SCCCc2ccccc2)nc2c1c(=O)[nH]c(=O)n2C | -1.2% (inactive)
CCN1CCN(CC(O)COCCOc2ccc(Br)cc2)CC1 (centres undefined) | -19.1% (inactive)
CC1(C)CC2CC(C)(CN2c2ncnc3ccc(Br)cc23)C1 (centres undefined) | 39.1% (inactive)
COC(=O)C(C)n1cnc2c(nnn2-c2ccccc2)c1=O (centres undefined) | -9.8% (inactive)
Clc1ccc2nc(-c3ccc4c(c3)OCO4)cn2c1 | -30.6% (inactive)
Cc1ccc(C(=O)NCCCNC(=O)c2ccc(Cl)cc2)cn1 | -10.8% (inactive)
Nc1ccc(S(=O)(=O)Nc2nccc(/C=C/c3ccc([N+](=O)[O-])cc3)n2)cc1 | 14% (inactive)
O=C(/C=C\Nc1ccccn1)c1ccccc1 | -49.1% (inactive)
O=C(NCc1cccc(C(F)(F)F)c1)C1CC(c2cccc(F)c2)=NO1 (centres undefined) | -5% (inactive)
CC1(O)CC(c2ccc(Cl)cc2)=NN1C(=O)c1ccc([N+](=O)[O-])cc1 (centres undefined) | 92.3% (active)
COCc1cc(S(=O)c2ccc(Cl)cc2)nc(C)n1 (centres undefined) | 84.6% (active)
CCNc1nc(NC(C)C)nc(Oc2ccc(OCCOc3ccc(C)cc3)nn2)n1 | -39.7% (inactive)
O=C(Cc1ccc(Br)cc1)OCC(=O)N1CCc2ccccc2C1 | -12.8% (inactive)
